NPC1 prom act: NPC1 promoter activation; AID 485313; Huh7 NPC1 promoter luciferase reporter, 24 h; Potency, µM (titrated, usually from 9.22 µM), for the others: at the highest dose activation, actives largely listed as activators; actives 2.4% (n = 320,000); also: % of control where 0% means no effect; nearly all actives have a fitted effect of over 60% in size
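Readout is luciferase luminescence, reflecting NPC1 promoter activation in stably transfected Huh7 cells after 24 h compound exposure at 37 °C in reduced-serum medium with 10% FBS.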
FLuc counter: inhibits or activates purified firefly luciferase, miR-21 counter-screen | AID 588342 | actives 6.9% (n = 360,000) | purified FLuc, Km substrates, luminescence inhibition | P08659 | Potency, µM (doses to about 57.5 µM), without a hit: at the top dose activity change, negative = inhibition, hits mostly inhibitors;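 also: plate controls were vehicle for no effect and reference inhibitor for full effect; nearly all actives have a fitted effect of over 55% in size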
Target sequence (P08659 whole entry, looked up): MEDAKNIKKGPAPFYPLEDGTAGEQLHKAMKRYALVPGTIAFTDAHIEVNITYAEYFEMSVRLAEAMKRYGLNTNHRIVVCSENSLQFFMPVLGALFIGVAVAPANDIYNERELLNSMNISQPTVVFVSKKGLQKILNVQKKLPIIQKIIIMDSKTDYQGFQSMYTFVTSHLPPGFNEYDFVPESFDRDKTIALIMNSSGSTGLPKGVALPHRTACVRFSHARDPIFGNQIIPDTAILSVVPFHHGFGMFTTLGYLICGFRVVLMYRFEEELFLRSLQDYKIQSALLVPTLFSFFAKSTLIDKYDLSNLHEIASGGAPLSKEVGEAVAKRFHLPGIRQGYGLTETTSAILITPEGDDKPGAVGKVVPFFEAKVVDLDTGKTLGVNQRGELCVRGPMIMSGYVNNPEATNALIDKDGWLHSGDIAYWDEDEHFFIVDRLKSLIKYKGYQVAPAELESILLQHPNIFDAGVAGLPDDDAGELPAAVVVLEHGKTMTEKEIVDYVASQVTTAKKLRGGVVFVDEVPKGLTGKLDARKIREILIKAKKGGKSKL
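Biochemical qHTS of compounds, final roughly 60 µM downward over six points, against 10 nM purified firefly luciferase using Km concentrations of substrates (10 uM D-luciferin, 10 uM ATP) in Tris acetate pH 7.5 buffer; luminescence output.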
Rab9 promoter act: activators of Rab9 promoter; Potency, µM (highest dose often 9.22 µM), for the others: at the highest dose activation, negative = inhibition, usual class: activators; actives 2.8% (n = 320,000); Huh7 Rab9 promoter-luciferase reporter, luminescence, 24 h; also: % of control where 0% means no effect; nearly all actives have a fitted effect of over 60% in size
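Rab9 promoter-driven luciferase in stably transfected Huh7 cells; 1500 cells/well rested 2 h, exposed to compound in DMSO for 24 h at 37 °C, 5% CO2. Luminescence read 10 min after adding luciferase reagent at ambient temperature.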
ELG1 DNA repair: ELG1-dependent DNA repair inhibition. HEK293T ELG1-luciferase reporter, luminescence, 16 h; DNA damage induced by 5-fluorouridine. Potency, µM (top dose mostly 46.1 µM), without a hit: top-dose activity change, negative = inhibition, most hits filed as inhibitors. actives 2.3% (n = 330,000). AID 504467; also: % is scaled to controls: 0 for no effect and ±100 for the full control effect; nearly all actives have a fitted effect of over 55% in size
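Overnight (16 hr) co-exposure of 2,000 cells/well to 5-fluorouridine and compound at 37 °C preceded detection. Luciferase was quantified via ONE-Glo luminescence; loss of signal denotes inhibition.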
SMN2 splice enh: enhancers of SMN2 splice variant expression | Potency, µM (titrated, usually from 46.1 µM), inactives show at the top dose activity change, positive = activation, hits mostly activators | actives 2.8% (n = 210,000) | HEK293 SMN2-luciferase splicing reporter, luminescence, 30-36 h | AID 1458; also: % of control where 0% means no effect; nearly all actives have a fitted effect of over 55% in size
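HEK293 cells carry an SMN2 […]–luciferase reporter in which exon 7 inclusion puts luciferase in frame. Cells were plated 10-12 h before compound addition, then incubated 30-36 h at 37C. ONE-Glo luminescence was read; sodium butyrate at 4.5 mM final served as control.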
ELG1 genotox: induces genotoxicity in HEK293T cells with luciferase-tagged ELG1 | actives 1.3% (n = 330,000) | Potency, µM (highest dose often 46 µM), for the others: at the highest dose activity change, positive = activation, actives largely listed as activators | HEK293T ELG1-luciferase reporter, luminescence, 16 h; also: % of control where 0% means no effect; nearly all actives have a fitted effect of over 60% in size
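HEK293T cells expressing luciferase-tagged ELG1 were treated with compound or DMSO for 16 hr at 37°C. Luciferase activity was then read after 30 min with ONE-Glo at room temperature; rising signal flags genetic stress.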
The depositor's hits bear a star; ? = inconclusive; / = no result given; [ ] = dose if it differs, or a comment. In the library only some 9.4% were active in any assay of this set; here they are far more common. Calls follow the shape of the dose curve; as a rule, active = well fitted curve in the direction sought with a large enough effect; inconclusive = small, poorly fitted or top-dose-only effect, or another doubt; inactive = no such curve, though single readings can be large; an effect the other way counts as inactive or inconclusive. Potency is read from the fitted curve at half-maximal effect.

SMILES	NPC1 prom act	FLuc counter	Rab9 promoter act	ELG1 DNA repair	SMN2 splice enh	ELG1 genotox
COc1ccc(OCCCC(=O)Nc2cccc(SC)c2)cc1	-1%	-12%	-4%	-2%	-5%	-1%
COC(=O)C(=O)C/C(=N/Nc1ncnc2ccccc12)c1ccc(Cl)cc1	-7%	9.5µM*	-1%	2%	/	5%
COc1ccc(-c2nc(C)c(CCNC(=O)C(=O)Nc3cc(C)cc(C)c3)s2)cc1OC	/	2%	/	/	/	/
COc1ccc(-c2[nH]c(-c3ccc4c(c3)OCO4)nc2-c2ccccc2)cc1	1%	?	-4%	?	-4%	-10%
Clc1cccc(CSc2ccc(-c3ccco3)nn2)c1	12%	21µM*	27%	0%	26%	8%
COC1=C(Nc2ccc(C)cc2)C(=O)c2ccccc2C1=O	?	17µM*	?	?	?	6%
COc1cccc(C(=O)Nc2ccccc2C(=O)OCc2cc(=O)n3c(C)csc3n2)c1	/	-5%	/	/	/	/
COc1cc(OC)c(NC(=O)C(CC(C)C)N2Cc3ccccc3C2=O)cc1Cl (stereo unspecified)	/	-6%	/	/	/	/
CCCC(=O)Nc1cccc(OCc2cc(=O)n3cccc(C)c3n2)c1	/	-10%	/	/	/	/
Cc1noc(C)c1C(=O)N1CCC[C@@]2(CCN(Cc3cc(C(F)(F)F)cc(C(F)(F)F)c3)C2)C1	/	/	/	/	-14%	/
CCOC(=O)CNC(=O)c1cc(-c2ccc3c(c2)OCCO3)oc1C	6%	9.5µM*	21%	?	-11%	?
COc1ccc2sc(-c3ccc(S(C)(=O)=O)cc3)c(C(=O)NCCc3c[nH]c4ccccc34)c2c1	/	/	/	18µM*	/	-5%
COc1ccc(Nc2nc(N3CCCCC3)nc3ccccc23)c(OC)c1	-1%	-3%	-5%	23µM*	-13%	-16%
O=C(N/N=C/c1ccc([N+](=O)[O-])o1)c1cc(-c2ccncc2)nc2ccccc12	-18%	?	-17%	?	-22%	-6%
Cc1cc(C)c2sc(N(CCCN(C)C)C(=O)c3ccc(S(=O)(=O)N4CCc5ccccc5C4)cc3)nc2c1	-34%	5%	-34%	13µM*	/	?
Cc1ccc(-c2nc3ccsc3c(=O)o2)cc1	2.8µM*	2.7µM*	2.5µM*	?	105%	18µM*
COc1ccc(Br)cc1CN(C)C(C)C(=O)Nc1cccc(C(C)=O)c1 (stereo unspecified)	-6%	-15%	2%	26µM*	-53%	-9%
COC(=O)[C@@H](NC(=O)O[C@H]1C(=O)c2cc(OC)ccc2O[C@@H]1c1ccc(OC)c(Br)c1)C(C)C	/	/	/	/	0%	/
Cc1nnsc1C(=O)NNC(=O)c1ccc(C(F)(F)F)cc1	9%	17µM*	9%	?	/	5%
O=[N+]([O-])c1ccc(C23CC4CC(CC(O)(C4)C2)C3)cc1	2.8µM*	11µM*	1.6µM*	?	/	16%[9.26 µM]
CC(=O)N1CCc2cc(S(=O)(=O)NCCC(=O)N3CCc4ccccc4C3)ccc21	-2%	4%	-2%	23µM*	-31%	-4%
Cc1c(Cl)cccc1Nc1nc(N)nc(CSc2ncccn2)n1	23%	?	?	?	8%	16µM*
CCc1ccccc1NS(=O)(=O)c1ccc2c(c1)CCCN2C(=O)C1CCC1	/	-11%	/	/	/	/
O=C(O)Cc1ccc2sc(-c3ccccc3)nc2c1	14%	19µM*	21%	?	21%	8%
Cc1nc(NCc2ccc(S(N)(=O)=O)cc2)c2c(C)c(C)sc2n1	-1%	0%	-1%	5%	/	9%
SMILES	NPC1 prom act	FLuc counter	Rab9 promoter act	ELG1 DNA repair	SMN2 splice enh	ELG1 genotox
CCc1ccc2oc(C(=O)Nc3nonc3CC)c(C)c2c1	?	?	3.5µM*	?	11%	?
CCc1cccc(NC(=O)CC2Oc3ccc(C)cc3NC2=O)c1 (stereo unspecified)	/	-3%	/	/	16%	/
CC(=O)Nc1ccc2[nH]c3ccccc3c2c1	3%	19µM*	21%	?	/	1%
COc1ccc(/C=N/NC2=NCCCCC2)cc1	2%	?	?	?	-3%	?
COc1ccc(NC(=O)N(C)C[C@H]2Oc3c(NC(=O)Nc4ccc(C(F)(F)F)cc4)cccc3C(=O)N([C@H](C)CO)C[C@@H]2C)cc1	/	/	/	?	/	-13%
CCCCC(=O)OCC(=O)Nc1ccc(C)c(F)c1	1%	17µM*	-8%	3%	-13%	2%
CCCSCCCNC(=O)C1CCN(c2nc3ccccc3nc2C(F)(F)F)CC1	/	-15%	/	/	/	/
COc1ccc(N=C2SC(CC(=O)Nc3ccccc3)C(=O)N2Cc2ccco2)cc1 (stereo unspecified)	-1%	2%	3%	?	/	-6%
Nc1nc(N2CCN(c3ccccn3)CC2)nc2ccccc12	?	11µM*	3.5µM*	?	/	?
Cc1cc(N2CCOCC2)ccc1/C=C1\NC(=O)N(CC(=O)Nc2ccc(F)cc2)C1=O	?	?	?	?	18%	13%
O=C(CCn1c(=O)sc2ccccc21)Nc1nccs1	30%	13µM*	20%	?	0%	?
COc1cccc(OCC(=O)NCCS(=O)(=O)N2CCN(c3ccccc3F)CC2)c1	/	-10%	/	/	/	/
Cc1coc2cc3oc(=O)c(CC(=O)NCc4ccccc4)c(C)c3cc12	/	1%	/	/	0%	/
O=C(CSc1nnc(NC(=O)c2c(F)cccc2F)s1)NC1CC1	-2%	-6%	-2%	?	/	6%
c1ccn2c(c1)nc1c2nc2ccccn21	?	17µM*	21%	?	24%	?
COc1ccc(/C(N)=N/OC(=O)/C=C/c2ccccc2)cc1	-3%	15µM*	18%	?	24%	5%

Screening results: PubChem, National Center for Advancing Translational Sciences (NCATS)
